The values below come from ChEMBL document CHEMBL3988442, “University of Dundee, Small-Polar-MMV Screening Library” (2021).

For some assays here: Measured potencies and affinities stand elsewhere.

Assay [1] has as its target T1, Methionyl-tRNA synthetase, putative (Leishmania donovani (strain BPK282A1)) (UniProt E9BF75).
T1 sequence (whole entry): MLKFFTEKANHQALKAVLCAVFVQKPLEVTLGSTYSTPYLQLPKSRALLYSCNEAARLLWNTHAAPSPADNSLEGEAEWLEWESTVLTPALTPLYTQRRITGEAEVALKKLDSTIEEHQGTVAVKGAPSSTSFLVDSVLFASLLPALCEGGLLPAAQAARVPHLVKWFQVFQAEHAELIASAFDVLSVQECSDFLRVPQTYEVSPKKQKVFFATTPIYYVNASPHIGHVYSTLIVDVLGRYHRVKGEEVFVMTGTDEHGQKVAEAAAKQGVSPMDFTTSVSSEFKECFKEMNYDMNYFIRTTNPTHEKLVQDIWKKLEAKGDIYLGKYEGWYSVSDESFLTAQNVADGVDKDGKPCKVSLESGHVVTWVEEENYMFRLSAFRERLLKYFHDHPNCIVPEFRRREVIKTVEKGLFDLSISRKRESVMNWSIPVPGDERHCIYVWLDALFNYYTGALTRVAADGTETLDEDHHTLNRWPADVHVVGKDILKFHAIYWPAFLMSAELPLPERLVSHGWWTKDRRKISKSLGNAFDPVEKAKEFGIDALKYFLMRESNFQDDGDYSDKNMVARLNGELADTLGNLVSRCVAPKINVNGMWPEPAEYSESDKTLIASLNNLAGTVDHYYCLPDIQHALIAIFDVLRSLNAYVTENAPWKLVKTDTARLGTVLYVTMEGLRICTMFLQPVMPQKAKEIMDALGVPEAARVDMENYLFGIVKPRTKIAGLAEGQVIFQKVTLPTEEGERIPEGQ
Briefly: Leishmania donovani Methionine tRNA synthetase (LdMetRS):v7. Dose response assay. The class given is functional. Further details: conc 80 nM, time 150 minutes.

Assay [2] has as its target Protein translocase subunit SecA (Escherichia coli (strain K12)) (UniProt P10408). The assay is described as follows: Assay to Identify E. coli SecA ATPase Inhibitors. The class given is functional. Further details: scale not given: direction of the effect not stated beside the values. Particulars: 30 µM.
For assay [3], the target named is T2, Ubiquitin-activating enzyme e1, putative (Leishmania donovani (strain BPK282A1)) (UniProt E9BSI1).
T2 sequence (whole entry): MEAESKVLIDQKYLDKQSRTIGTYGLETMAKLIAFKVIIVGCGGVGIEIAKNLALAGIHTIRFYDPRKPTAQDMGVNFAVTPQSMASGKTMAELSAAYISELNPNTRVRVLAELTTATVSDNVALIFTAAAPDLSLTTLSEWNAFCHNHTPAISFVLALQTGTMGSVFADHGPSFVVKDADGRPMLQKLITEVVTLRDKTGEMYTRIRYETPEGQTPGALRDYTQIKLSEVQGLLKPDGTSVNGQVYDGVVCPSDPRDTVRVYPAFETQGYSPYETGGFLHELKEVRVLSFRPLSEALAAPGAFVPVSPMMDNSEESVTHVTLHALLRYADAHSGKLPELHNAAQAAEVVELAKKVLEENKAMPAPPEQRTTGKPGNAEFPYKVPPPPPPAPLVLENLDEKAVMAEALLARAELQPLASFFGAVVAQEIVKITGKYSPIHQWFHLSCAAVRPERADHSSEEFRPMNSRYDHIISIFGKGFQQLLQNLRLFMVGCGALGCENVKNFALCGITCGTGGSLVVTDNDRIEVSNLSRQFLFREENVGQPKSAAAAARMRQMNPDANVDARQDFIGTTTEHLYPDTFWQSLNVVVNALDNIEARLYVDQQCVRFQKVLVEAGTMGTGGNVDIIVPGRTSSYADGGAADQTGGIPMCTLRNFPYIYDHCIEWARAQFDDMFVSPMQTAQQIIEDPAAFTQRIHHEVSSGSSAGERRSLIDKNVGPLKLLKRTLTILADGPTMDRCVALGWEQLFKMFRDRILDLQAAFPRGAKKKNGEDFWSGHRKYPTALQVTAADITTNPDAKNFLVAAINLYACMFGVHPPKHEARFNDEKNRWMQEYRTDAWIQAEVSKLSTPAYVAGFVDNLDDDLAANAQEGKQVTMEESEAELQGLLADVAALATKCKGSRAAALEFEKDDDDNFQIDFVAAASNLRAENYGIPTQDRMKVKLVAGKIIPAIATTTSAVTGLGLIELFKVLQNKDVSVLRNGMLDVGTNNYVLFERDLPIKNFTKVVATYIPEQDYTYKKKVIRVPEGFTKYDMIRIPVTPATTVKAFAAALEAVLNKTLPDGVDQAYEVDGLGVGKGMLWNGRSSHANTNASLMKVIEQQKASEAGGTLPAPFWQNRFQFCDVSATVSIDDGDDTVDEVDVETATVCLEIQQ
Briefly: Leishmania donovani Ubiquitin Activating Enzyme (LdE1). The class given is functional. To be noted: 30 µM. Further details: scale not given: direction of the effect not stated beside the values.

The target in assay [4] is AMP-activated protein kinase, AMPK (Homo sapiens) (UniProt P54646+O43741+P54619+Q9UGJ0+Q9Y478+Q13131+Q9UGI9). Briefly: AMP-dependent Kinase enzyme assay. An in vitro enzyme assay that detects ADP turnover that is directly proportional to AMPK activity. This uses naive AMPK that is activated during the assay with MK-8722. Particulars: 30 µM. Further details: scale not given: direction of the effect not stated beside the values. The class given is functional.

Assay [5] has as its target Sialic acid-binding Ig-like lectin 9 (Homo sapiens) (UniProt Q9Y336). The assay is described as follows: Hs-Siglec9 ALPHAscreen SOP 20170721. The arrangement: scale not given: direction of the effect not stated beside the values. Particulars: 10 µM.
In assay [6] the test system is Trypanosoma cruzi. Briefly: Trypanosoma cruzi phosphomannomutase and mannose-1-phosphate guanylyltransferase assay. The class given is functional. Further details: scale not given: direction of the effect not stated beside the values. Particulars: 10 µM.
Assay [7] deals with T3, Arginase-2, mitochondrial (Homo sapiens) (UniProt P78540).
T3 sequence (whole entry): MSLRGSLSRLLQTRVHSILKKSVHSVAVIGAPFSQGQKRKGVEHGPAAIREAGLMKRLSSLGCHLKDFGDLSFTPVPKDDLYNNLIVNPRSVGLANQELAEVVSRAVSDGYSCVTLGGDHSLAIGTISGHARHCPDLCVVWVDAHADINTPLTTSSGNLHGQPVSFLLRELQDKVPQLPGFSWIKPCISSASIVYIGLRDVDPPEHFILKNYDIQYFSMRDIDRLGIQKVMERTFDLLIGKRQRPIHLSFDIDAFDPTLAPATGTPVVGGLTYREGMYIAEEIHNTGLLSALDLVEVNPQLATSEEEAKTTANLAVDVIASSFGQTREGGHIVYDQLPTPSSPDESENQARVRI
The assay is described as follows: in vitro enzyme assay to detect the production of urea directly proportional to the activity of Arginase II. Format: functional. The arrangement: scale not given: in the data most compounds retested in dose-response had high values. Particulars: 33.3 µM.

Assay [8] concerns the target T4, Proteasome subunit beta (Trypanosoma cruzi) (UniProt O96673).
T4 sequence (whole entry): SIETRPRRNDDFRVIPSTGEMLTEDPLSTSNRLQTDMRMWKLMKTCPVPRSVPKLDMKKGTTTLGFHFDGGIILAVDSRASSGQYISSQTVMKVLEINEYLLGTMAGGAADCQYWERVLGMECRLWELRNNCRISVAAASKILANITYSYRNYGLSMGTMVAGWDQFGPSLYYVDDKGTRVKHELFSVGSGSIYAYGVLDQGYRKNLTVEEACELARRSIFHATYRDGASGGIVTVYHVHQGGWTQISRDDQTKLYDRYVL
The assay is described as follows: Trypanosoma cruzi proteasome chymotrypsin-like activity (TcProtChymo) assay. To be noted: 9.37 µM. Further details: scale not given: in the data most compounds retested in dose-response had high values. The class given is functional.

Assay [9] is filed under the species Homo sapiens. Briefly: To identify inhibition of the IFN signalling (Jak-Stat) pathway via expression of an eGFP reporter gene under the control of an IFN-stimulated response element (ISRE) containing MxA promoter. The class given is functional. The arrangement: scale not given: direction of the effect not stated beside the values. To be noted: 30 µM. On the technique in general: In a reporter assay the amount or activity of a reporter protein is the signal.

The target of assay [10] is T5, Tyrosyl-tRNA synthetase, putative (Trypanosoma cruzi (strain CL Brener)) (UniProt Q4DSP6).
T5 sequence (whole entry): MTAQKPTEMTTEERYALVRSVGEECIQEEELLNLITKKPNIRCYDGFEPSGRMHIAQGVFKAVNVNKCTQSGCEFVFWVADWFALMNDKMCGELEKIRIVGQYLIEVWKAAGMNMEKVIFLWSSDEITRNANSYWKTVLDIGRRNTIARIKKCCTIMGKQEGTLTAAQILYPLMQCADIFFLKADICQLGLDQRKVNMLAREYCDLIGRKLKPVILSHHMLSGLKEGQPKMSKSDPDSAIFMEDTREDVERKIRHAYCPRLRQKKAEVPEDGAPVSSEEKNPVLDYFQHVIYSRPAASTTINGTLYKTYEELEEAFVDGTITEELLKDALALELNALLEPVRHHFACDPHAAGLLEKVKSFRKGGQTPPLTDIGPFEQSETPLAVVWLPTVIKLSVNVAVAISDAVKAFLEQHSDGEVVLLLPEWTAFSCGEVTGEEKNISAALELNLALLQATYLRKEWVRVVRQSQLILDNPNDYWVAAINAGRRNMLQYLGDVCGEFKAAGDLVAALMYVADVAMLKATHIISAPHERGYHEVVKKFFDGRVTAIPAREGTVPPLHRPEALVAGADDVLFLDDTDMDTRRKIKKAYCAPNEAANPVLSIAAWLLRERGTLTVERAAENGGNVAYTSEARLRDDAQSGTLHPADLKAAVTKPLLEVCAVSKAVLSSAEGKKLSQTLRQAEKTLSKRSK
Briefly: Trypanosoma cruzi tyrosyl tRNA synthetase (TcYRS) _High Tyrosine SOP. The class given is functional. The arrangement: scale not given: in the data most compounds retested in dose-response had high values. Particulars: 30 µM.

The target in assay [11] is T5, Tyrosyl-tRNA synthetase, putative (Trypanosoma cruzi (strain CL Brener)). The assay is described as follows: Trypanosoma cruzi tyrosyl tRNA synthetase (TcYRS) SOP. Format: functional. The arrangement: scale not given: direction of the effect not stated beside the values. To be noted: 30 µM.
For assay [12], the target named is Chromo domain-containing protein 1 (Saccharomyces cerevisiae (strain ATCC 204508 / S288c) (Baker's yeast)) (UniProt P32657). The assay is described as follows: ScCHD-1 Enzyme Inhibition Assay. The class given is functional. The arrangement: scale not given: in the data most compounds retested in dose-response had high values. To be noted: 30 µM.
Chain of Chromo domain-containing protein 1 (Saccharomyces cerevisiae (strain ATCC 204508 / S288c) (Baker's yeast)) (P32657 whole entry, the tested form may be a part): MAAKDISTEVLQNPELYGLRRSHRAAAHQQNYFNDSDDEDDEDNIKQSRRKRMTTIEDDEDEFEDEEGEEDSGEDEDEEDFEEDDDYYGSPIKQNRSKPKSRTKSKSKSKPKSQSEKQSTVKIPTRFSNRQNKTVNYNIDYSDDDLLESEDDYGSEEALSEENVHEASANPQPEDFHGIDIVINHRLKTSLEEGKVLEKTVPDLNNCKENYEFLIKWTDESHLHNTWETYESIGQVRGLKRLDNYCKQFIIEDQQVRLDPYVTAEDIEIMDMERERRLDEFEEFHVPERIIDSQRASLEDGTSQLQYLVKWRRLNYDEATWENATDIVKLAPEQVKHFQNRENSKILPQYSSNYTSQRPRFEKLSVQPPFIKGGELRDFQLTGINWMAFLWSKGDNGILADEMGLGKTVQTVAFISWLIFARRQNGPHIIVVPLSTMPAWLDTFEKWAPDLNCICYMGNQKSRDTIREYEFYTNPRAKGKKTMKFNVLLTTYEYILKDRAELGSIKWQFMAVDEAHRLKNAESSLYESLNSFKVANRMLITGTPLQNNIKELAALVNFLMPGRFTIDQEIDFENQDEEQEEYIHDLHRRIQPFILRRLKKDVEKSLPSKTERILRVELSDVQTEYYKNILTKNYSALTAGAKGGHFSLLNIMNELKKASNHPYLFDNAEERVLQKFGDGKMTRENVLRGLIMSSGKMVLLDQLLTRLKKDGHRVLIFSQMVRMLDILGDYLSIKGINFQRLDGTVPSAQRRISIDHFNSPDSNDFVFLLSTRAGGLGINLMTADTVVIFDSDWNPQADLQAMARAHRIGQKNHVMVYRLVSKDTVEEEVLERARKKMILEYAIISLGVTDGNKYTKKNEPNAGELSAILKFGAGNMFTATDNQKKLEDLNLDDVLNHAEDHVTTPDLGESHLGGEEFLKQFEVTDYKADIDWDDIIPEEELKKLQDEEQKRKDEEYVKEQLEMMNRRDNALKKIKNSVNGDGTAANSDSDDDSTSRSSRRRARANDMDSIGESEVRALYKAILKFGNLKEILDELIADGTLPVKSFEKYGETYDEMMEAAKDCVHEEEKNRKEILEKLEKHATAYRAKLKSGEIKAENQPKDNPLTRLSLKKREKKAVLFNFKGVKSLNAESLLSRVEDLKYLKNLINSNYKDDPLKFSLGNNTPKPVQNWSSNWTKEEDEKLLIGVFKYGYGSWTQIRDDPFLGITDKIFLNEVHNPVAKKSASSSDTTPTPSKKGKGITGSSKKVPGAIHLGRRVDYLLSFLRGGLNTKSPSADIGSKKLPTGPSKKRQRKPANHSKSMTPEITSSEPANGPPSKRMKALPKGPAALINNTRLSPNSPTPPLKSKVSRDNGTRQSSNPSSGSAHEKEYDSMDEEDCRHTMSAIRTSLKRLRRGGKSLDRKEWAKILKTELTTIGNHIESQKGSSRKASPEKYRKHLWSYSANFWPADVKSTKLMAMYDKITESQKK

Chain of Sialic acid-binding Ig-like lectin 9 (Homo sapiens) (Q9Y336 whole entry): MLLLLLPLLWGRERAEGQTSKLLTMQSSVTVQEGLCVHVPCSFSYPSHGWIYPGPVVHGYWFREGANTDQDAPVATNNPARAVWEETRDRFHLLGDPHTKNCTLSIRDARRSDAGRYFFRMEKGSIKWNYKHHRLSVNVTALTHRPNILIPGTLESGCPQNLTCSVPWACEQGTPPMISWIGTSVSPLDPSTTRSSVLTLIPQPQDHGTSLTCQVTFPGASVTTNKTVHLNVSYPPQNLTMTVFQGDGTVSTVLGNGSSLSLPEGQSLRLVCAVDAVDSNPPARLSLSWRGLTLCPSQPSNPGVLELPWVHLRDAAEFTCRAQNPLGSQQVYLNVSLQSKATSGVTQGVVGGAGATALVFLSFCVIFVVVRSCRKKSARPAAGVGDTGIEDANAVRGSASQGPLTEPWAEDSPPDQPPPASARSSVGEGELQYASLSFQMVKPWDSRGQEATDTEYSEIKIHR
Chain of Protein translocase subunit SecA (Escherichia coli (strain K12)) (P10408 whole entry): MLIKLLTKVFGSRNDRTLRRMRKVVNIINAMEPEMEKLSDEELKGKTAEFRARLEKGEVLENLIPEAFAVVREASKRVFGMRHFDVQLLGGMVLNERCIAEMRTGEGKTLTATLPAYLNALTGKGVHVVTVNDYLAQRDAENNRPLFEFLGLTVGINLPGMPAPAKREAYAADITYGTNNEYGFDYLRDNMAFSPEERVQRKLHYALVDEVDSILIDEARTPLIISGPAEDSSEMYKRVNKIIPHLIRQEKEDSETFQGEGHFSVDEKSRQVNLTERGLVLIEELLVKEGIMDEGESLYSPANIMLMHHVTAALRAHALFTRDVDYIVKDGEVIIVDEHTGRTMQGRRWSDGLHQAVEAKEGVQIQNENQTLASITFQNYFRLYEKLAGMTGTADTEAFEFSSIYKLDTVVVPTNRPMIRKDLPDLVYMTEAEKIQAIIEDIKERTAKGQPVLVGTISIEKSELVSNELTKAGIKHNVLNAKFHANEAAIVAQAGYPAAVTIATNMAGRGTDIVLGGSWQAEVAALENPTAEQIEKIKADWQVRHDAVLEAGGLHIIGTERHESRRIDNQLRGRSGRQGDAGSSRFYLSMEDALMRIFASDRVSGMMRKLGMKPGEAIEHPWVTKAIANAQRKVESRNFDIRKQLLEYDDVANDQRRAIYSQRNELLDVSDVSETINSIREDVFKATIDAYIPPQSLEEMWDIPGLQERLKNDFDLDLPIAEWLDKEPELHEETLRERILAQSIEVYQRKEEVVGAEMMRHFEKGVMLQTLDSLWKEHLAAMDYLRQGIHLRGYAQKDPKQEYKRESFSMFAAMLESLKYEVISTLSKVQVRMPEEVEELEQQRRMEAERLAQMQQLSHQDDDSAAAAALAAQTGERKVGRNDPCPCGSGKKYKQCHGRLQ

Take `Cc1nccn1CCCn1cncc1-c1ccc2c(c1)CCC(C)N2C` (stereo unspecified): the PXC50 in assay [1] (BOTTOM 4.710746105, HILLSLOPE 1.396694103, MAX_EFFECT 77.77777778, TOP 100.0) is 4.36; in assay [1] (BOTTOM 4.776972445, HILLSLOPE 4.284267496, MAX_EFFECT 55.70469799, TOP 54.26344413) it was 4.56; in assay [1] (BOTTOM 5.773645077, HILLSLOPE 1.775302265, MAX_EFFECT 72.6169844, TOP 100.0), 4.22; in [1] (MAX_EFFECT 2.857142857) it was below 4; in assay [1] (MAX_EFFECT 4.347826087), below 4.
For the molecule `Cc1cc(C)c(CNC(=O)N2CCCC2c2cccn2C)c(=O)[nH]1` (stereo unspecified), the PXC50 in [1] (BOTTOM 1.39525403, HILLSLOPE 1.863289847, MAX_EFFECT 51.97132616, TOP 100.0) was 4.01; in assay [1] (BOTTOM -10.14330359, HILLSLOPE 0.427510045, MAX_EFFECT 50.72463768, TOP 100.0), 4.22; in [1] (MAX_EFFECT 28.8676236) it was below 4; in assay [1] (MAX_EFFECT 30.90211132), below 4; in [1] (MAX_EFFECT 48.51485149), below 4. The Percent Effect was -1.81% in [2]; 8.86% in assay [3]; 3.05% in assay [4]; 2.38% in assay [5]; 2.97% in [6]; 3.66% in [7]. Moreover, the Percent Effect in assay [8] was 10.6%; in assay [9] it was -3.9%; in [10] it was 13.5%; in [11] it was 27.9%; in assay [12], -14.4%.
Consider `CCN(CC)c1ccc2ccc(C(=O)NC3CC3)cn12`, for which the PXC50 in assay [1] (MAX_EFFECT 23.88888889), in [1] (MAX_EFFECT 27.69953052), in assay [1] (MAX_EFFECT 36.60245184), in assay [1] (MAX_EFFECT 45.65217391) and in [1] (MAX_EFFECT 46.2585034) was below 4 in each case.
